MITF inhib: inhibitors of MITF, primary screen, MITF inhibitor project, cell-based, luminescence | TRPM1 promoter luciferase, 24 h | inhibition, % (test concentration not listed) | 37,000 compounds, 0.28% hits; in the data active = inhibition above about 85%; inconclusive = no clear call, values can overlap the other calls; inactive = below about 68%;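 also: human melanocyte line stably carrying TRPM1 promoter luciferase reporter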
NOMO-1 viab: NOMO-1 AML cell viability reduction, primary screen, STK33 inhibitor project, CellTiter-Glo luminescence. NOMO-1 AML viability, 72 h. inhibition, % (concentration not given with the values). 37,000 compounds, 7.5% hits. AID 2330, 2010; in the data active = inhibition above about 80%; inconclusive = no clear call, values can overlap the other calls
Hedgehog inh: Hedgehog pathway signaling inhibitors, primary screen, luminescence, Shh-LIGHT2 cells, Gli-luciferase; Shh-LIGHT2 Gli-luciferase reporter, 30 h; inhibition, % (concentration not given with the values); 22,000 compounds, 2.1% hits; AID 2313, 2010;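 active = mean inhibition across valid replicates above about 65%, limit read from the data; inconclusive = mean under the limit, yet half or more replicates past it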;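 also: pathway switched on by Shh-conditioned medium diluted 1 in 25 in low serum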
Starred values were filed as active, the others as inactive; ? = inconclusive; . = not tested or not shown; ! = a repeat was not active. Most compounds without a hit are left out; they make up all but 7.8% or so of the library.

SMILES | MITF inhib | NOMO-1 viab | Hedgehog inh
COc1cc2c(cc1NC(=O)C(C)Oc1cccc(Cl)c1)oc1ccccc12 (stereo unspecified) | 15 | 7 | .
Cc1ccc(S(=O)(=O)Nc2cccc3c2O[C@@H](CN(C)Cc2ccc(C(=O)Nc4ccccc4N)cc2)[C@H](C)CN([C@H](C)CO)C3=O)cc1 | -5 | 72 | .
C[C@H]1CN([C@@H](C)CO)C(=O)c2cc(NC(=O)Cc3ccccc3)ccc2O[C@@H]1CN(C)Cc1ccc(Oc2ccccc2)cc1 | 10 | 93* | .
Cc1ccnc(SCC(=O)Nc2sc3c(c2C(=O)Nc2ccccc2)CCCC3)n1 | 2 | 26 | .
COc1cc(OC)c(NC(=O)CSc2ccccn2)cc1Cl | -7 | -1 | .
C[C@H](CO)N1C[C@H](C)[C@@H](CN(C)Cc2ccc3c(c2)OCO3)Oc2c(NC(=O)Nc3ccc(C(F)(F)F)cc3)cccc2C1=O | 42 | 104* | 13
CCC(C)C(O)C(C)(O)/C=C/C1=CC2=C(Cl)C(=O)C(C)(O)C(OC(C)=O)C2CO1 (stereo unspecified) | 28 | 120* | -11
O=C(CN1C(=O)C2C3C=CC(C4CC34)C2C1=O)Nc1ccc(Oc2ccccc2Cl)cc1 (stereo unspecified) | 3 | -1 | .
COc1ccc(NC(=O)Nc2ccc3c(c2)C(=O)N([C@H](C)CO)C[C@H](C)[C@@H](CN(C)Cc2ccc(Cl)c(Cl)c2)O3)cc1 | 4 | 28 | 11
C[C@@H]1CCCCO[C@H](CN(C)Cc2ccc(C(=O)Nc3ccccc3N)cc2)[C@@H](C)CN([C@H](C)CO)C(=O)c2cc(NS(=O)(=O)c3ccc(Cl)cc3)ccc2O1 | 41 | 127* | .
C[C@H]1CN([C@@H](C)CO)C(=O)Cc2cc(NC(=O)Nc3ccc(C(F)(F)F)cc3)ccc2O[C@@H]1CN(C)C(=O)NC1CCCCC1 | -7 | 12 | 11
C[C@@H]1CN([C@H](C)CO)C(=O)c2cccc(NC(=O)Nc3ccc4c(c3)OCO4)c2O[C@H]1CN(C)Cc1ccc(C(F)(F)F)cc1 | 28 | 104* | 3
C[C@@H]1CN([C@@H](C)CO)C(=O)c2cc(NC(=O)Nc3cccc4ccccc34)ccc2O[C@@H]1CN(C)C(=O)Nc1ccc(C(F)(F)F)cc1 | 20 | 52 | -37
C[C@@H]1CN([C@H](C)CO)C(=O)c2cc(NC(=O)Nc3ccccc3)ccc2O[C@@H]1CN(C)Cc1ccncc1 | -10 | -5 | -8
CCN(CC(=O)Nc1ccc(OC)cc1)S(=O)(=O)c1ccc(Cl)cc1 | 4 | 3 | .
COc1cc2occ(-c3ccc(O)cc3)c(=O)c2c(OC)c1O | 5 | 12 | 24
COc1ccc(-c2nnn(CC(=O)Nc3ccc(OC)cc3OC)n2)cc1 | 2 | 9 | .
C[C@@H]1CN([C@H](C)CO)C(=O)Cc2cc(NS(=O)(=O)c3ccc(F)cc3)ccc2O[C@H]1CN(C)Cc1ccc(Cl)c(Cl)c1 | 12 | 102* | 13
Cc1c(C)c(C)c(CSC2CC(=O)N(c3ccccc3)C2=O)c(C)c1C (stereo unspecified) | -11 | 5 | 1
Nc1c(N2CCOCC2)c2ccccc2oc1=O | 11 | 23 | .
Cc1ccc(S(=O)(=O)NC(C)C(=O)Nc2ccc3c(c2)OCCO3)cc1 (stereo unspecified) | -5 | -9 | .
COC(=O)c1ccc(NC(=O)CSc2nnnn2C2CC3CCC2C3)cc1 (stereo unspecified) | 22 | 19 | .
COc1cc(C)c2c(c1)CCC1C2CCC2(C)C(O)CCC12 (stereo unspecified) | -72 | 91* | ?
O=C(O)CCc1ccc(-c2ccc(F)cc2)n1-c1cccc(C(=O)O)c1 | -54 | -29 | .
Oc1c(C(c2ccncc2)N2CCCC2)ccc2cccnc12 (stereo unspecified) | 21 | 143* | 35
SMILES | MITF inhib | NOMO-1 viab | Hedgehog inh
C[C@@H]1CN([C@@H](C)CO)C(=O)c2cccc(NC(=O)NC3CCCCC3)c2O[C@@H]1CN(C)Cc1ccc(C(=O)Nc2ccccc2N)cc1 | 44 | 129* | .
COC(=O)c1ccc(NC(=O)CN2CCC(C(N)=O)(N3CCCCC3)CC2)cc1 | -2 | -5 | .
Cc1c(C)c(C)c(CN2C(=O)c3ccccc3C2=O)c(C)c1C | -6 | 18 | 20
Clc1ccc(OCCCCSc2ncccn2)cc1 | -77 | -3 | .
O=C(CSc1nc(Nc2ccccc2)nc(N2CCOCC2)n1)Nc1ccccc1Cl | -67 | 13 | .
C[C@H]1CN([C@@H](C)CO)C(=O)Cc2cc(NC(=O)Nc3ccccc3)ccc2O[C@H]1CN(C)Cc1ccc(C(=O)Nc2ccccc2N)cc1 | 29 | 139* | .
C[C@H](CO)N1C[C@H](C)[C@H](CN(C)C(=O)Nc2cccc3ccccc23)Oc2ccc(NC(=O)Nc3ccc(C(F)(F)F)cc3)cc2C1=O | 43 | 114* | 21
CN1C(=O)C(Cc2ccccc2)(c2ccccc2)c2ccccc21 (stereo unspecified) | -8 | 48 | -69
NC(=S)/N=C1\CCCCC1=C1CCCCC1 | 6 | 17 | -7
CC(NS(=O)(=O)c1ccc(Cl)cc1)C(=O)Nc1cccc(Br)c1 (stereo unspecified) | 14 | 1 | .
CCn1c2ccccc2c2cc(NC(=O)CCN3C(=O)c4ccccc4C3=O)ccc21 | -19 | 1 | .
COc1ccc([N+](=O)[O-])cc1NC(=O)CN(c1ccc(F)c(Cl)c1)S(C)(=O)=O | 53 | 30 | .
OC(CN1CCNCC1)Cn1c2ccc(Br)cc2c2cc(Br)ccc21 (stereo unspecified) | -13 | 121* | 78*!
COC(=O)c1cccc(NC(=O)CN(c2ccc(I)cc2)S(C)(=O)=O)c1C | -75 | 100* | .
C[C@@H]1CN([C@@H](C)CO)C(=O)c2cc(NS(=O)(=O)c3ccc(Cl)cc3)ccc2O[C@@H]1CN(C)Cc1ccc(C(F)(F)F)cc1 | 38 | 123* | 29
COc1ccccc1-c1nnc(SCC(=O)Nc2ccc(Cl)cc2Cl)n1-c1ccccc1 | 52 | 11 | .
COC(=O)C1=CN(C23CC4CC(CC(C4)C2)C3)C=C(C(=O)OC)C1c1cccc(OC)c1 | 8 | 109* | -4
O=C(CSc1nnc(-c2ccc(Cl)cc2)o1)c1cccc([N+](=O)[O-])c1 | -21 | 36 | .
COc1ccc(NC(=O)Nc2ccc3c(c2)CC(=O)N([C@@H](C)CO)C[C@H](C)[C@H](CN(C)S(=O)(=O)c2ccc(F)cc2)O3)cc1 | 1 | 110* | -14
COc1cc(CCC(O)CC(O)CCc2ccc(O)c(OC)c2)ccc1O (stereo unspecified) | . | . | -52
c1ccc2[nH]c(SCCSc3nc4ccccc4[nH]3)nc2c1 | 43 | 83* | .
C[C@@H]1CN([C@@H](C)CO)C(=O)c2cccc(NC(=O)C3CCCCC3)c2O[C@@H]1CN(C)Cc1ccc(Oc2ccccc2)cc1 | 0 | 46 | -67
C[C@@H]1CN([C@@H](C)CO)C(=O)c2cc(NC(=O)Nc3ccc(C(F)(F)F)cc3)ccc2O[C@@H]1CN(C)C(=O)Nc1ccc2c(c1)OCO2 | 44 | 102* | 40
Cn1c(SCC(=O)Nc2ccc(C(=O)O)cc2)nnc1-c1ccc(Cl)cc1Cl | 0 | 6 | .

Screening results (PubChem BioAssay)
